Source: PubChem BioAssay
Nrf2 inh – inhibitors of Nrf2 signaling. A549 ARE-Fluc reporter, luciferase luminescence, 18-24 h. AID 504444. Potency, µM (highest dose often 46 µM), without a hit: at the top dose activity change, negative = inhibition, most hits filed as inhibitors. 360,000 tested, 2.1% active; also: % is scaled to controls: 0 for no effect and ±100 for the full control effect; nearly all actives have a fitted effect of over 60% in size
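Nrf2 activity is the BugLite luminescence, read 15 min after reagent at room temperature, following CellTiter-Fluor cytotoxicity readout (30 min, 37C). Compound titrations were applied for 18-24 h to 5000 A549 ARE_Fluc cells/well in 5% FBS OPTI-MEM.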
ATXN viability – reduces viability in counter-screen for ATXN expression inhibitors | S2 cells (HEK-293 line with an ATXN2-luciferase reporter) viability, CellTiter-Fluor protease fluorescence, 24 h | Potency, µM (titrated, usually from 56.7 µM), hits mostly cytotoxic | 400,000 tested, 0.49% active; also: nearly all actives have a fitted effect of over 40% in size
ATXN2 expr inh – inhibitors of ATXN2 expression; HEK-293 ATXN2-luciferase reporter, luminescence, 24 h; Potency, µM (top dose mostly 57 µM), inactives show at the highest dose activity change, negative = inhibition, most hits filed as inhibitors; 360,000 tested, 0.72% active; also: % is scaled to controls: 0 for no effect and ±100 for the full control effect; nearly all actives have a fitted effect of over 55% in size
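qHTS (up to 57 uM final) was run with 24 h compound exposure of reporter cells at 37 °C. Each well was multiplexed: SteadyGlo luminescence measured ATXN2-luciferase expression after a fluorogenic Gly-Phe-AFC viability readout (25 uM final).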
A549 viability – A549 cytotoxicity, counter-screen for Nrf2 inhibitors. 390,000 tested, 0.16% active. A549 ARE-Fluc cells, CellTiter-Fluor viability, 18-24 h. Potency, µM (top dose mostly 46 µM), for the others: at the highest dose activity change, negative = cytotoxicity, most hits filed as inhibitors; also: % is scaled to controls: 0 for no effect and ±100 for the full control effect
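A549 ARE_Fluc cells in 5% FBS OPTI-MEM were exposed to compounds in concentration-response for 18-24 h at 37 deg C. Viability was read by CellTiter-Fluor fluorescence (Ex 405/Em 525) after 30 min, before the luciferase read.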
HepG2 viability – kills HepG2 cells in TGF-b inhibitor counter-screen; HepG2 CAGA-GFP viability, ATP luminescence, 18 h; Potency, µM (top dose mostly 46.1 µM), inactives show top-dose activity change, negative = cytotoxicity, actives largely listed as cytotoxic; 410,000 tested, 0.76% active; AID 588856
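HepG2 CAGA-GFP cells (1000/well, DMEM with 1% FBS) received compound, then TGF-beta at 500 pg/mL final, and were incubated 18 hours at 37 degrees C. Viability was read by CellTiter-Glo luminescence. Media-only wells were set as complete cell-killing and DMSO as no toxicity.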
TGFb SMAD3 inh – blocks TGF-b signaling | HepG2 CAGA-GFP TGF-b/SMAD3 reporter, GFP fluorescence, 18 h; TGF-beta stimulated, 500 pg/mL final | Potency, µM (series often up to 46.1 µM), for inactives: top-dose activity, negative = inhibition, most hits filed as inhibitors | 410,000 tested, 1.2% active; also: % is scaled to controls: 0 for no effect and ±100 for the full control effect; nearly all actives have a fitted effect of over 65% in size
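HEPG2 CAGA-GFP reporter cells (1000/well, DMEM with 1% FBS) received compounds, then recombinant TGF-beta at 500 pg/mL final for 18 hours at 37 degrees C. Per-cell GFP summed per well was normalised to unstimulated and stimulated DMSO controls before curve fitting.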
Active calls of the source: *; i = inactive; ? = inconclusive; nt = no result shown; ! = not confirmed by another sample; [ ] = dose if it differs, or a comment. Only some compounds are listed: those with a hit (about 3.8% of all), similar ones and a draw of the others. Calls follow the shape of the dose curve; as a rule, active = well fitted curve in the direction sought with a large enough effect; inconclusive = small, poorly fitted or top-dose-only effect, or another doubt; inactive = no such curve, though single readings can be large; an effect the other way counts as inactive or inconclusive. Potency is read from the fitted curve at half-maximal effect.

SMILES	Nrf2 inh	ATXN viability	ATXN2 expr inh	A549 viability	HepG2 viability	TGFb SMAD3 inh
Cc1ccc(N(CC(=O)Nc2c(C)n(C)n(-c3ccccc3)c2=O)S(C)(=O)=O)cc1C	nt	i	8%	0%	-5%	-8%
O=C(COc1ccccc1-c1ccccc1)N/N=C/c1ccncc1	?	i	-9%	19%	-27%	-26%
CC(C)C(=O)NC(Nc1cccc2cccnc12)C(Cl)(Cl)Cl (centres undefined)	-26%	i	-12%	3%	-38%	-22%
CC(N)c1ccc(Cl)cc1Cl (centres undefined)	4%	i	0%	-2%	7%	4%
Cn1c(=O)n(C)c2cc([N+](=O)[O-])c(N3CCN(C(=O)c4ccc(F)cc4)CC3)cc21	18µM*	i	nt	-22%	-12%	-20%
CCOC(=O)c1cnc2ccc(OC)cc2c1NCCc1ccc(OC)c(OC)c1	16µM*	?	28µM*!	?	-47%	16µM*!
Cc1n[nH]c(C)c1CCc1nc2c3ccccc3nc(SCC(=O)Nc3ccccc3F)n2n1	?	i	-19%	?	-21%	?
COC(=O)[C@@]12OC[C@]34[C@H]([C@@H](O)[C@@H]1O)[C@@]1(C)C(=O)C(O[C@@H]5OC(CO)[C@@H](O)[C@@H](O)[C@@H]5O)=C[C@@H](C)[C@@H]1C[C@H]3OC(=O)[C@H](OC(=O)/C=C(\C)C(C)(C)OC(C)=O)[C@@H]24 (some centres undefined)	2.9µM*	?	?	?	-27%	?
Cc1ccc(NC(=O)CSc2nnc(N)s2)cc1S(=O)(=O)N1CCCCC1	-22%	?	6%	-9%	-19%	-15%
COc1ccc(CNC(=O)CCC(=O)Nc2ccc(Cl)cc2)cc1	5%	?	-7%	-2%	-2%	6%
COc1cc([C@@H]2OC[C@@H]3[C@H]2CO[C@@H]3c2ccc3c(c2)OCO3)ccc1O	-11%	i	6%	5%	-11%	0%
CCN(CC)S(=O)(=O)c1cc(NC(=O)CSc2n[nH]c(N)n2)ccc1C	-7%	i	2%	-2%	6%	6%
Oc1ccccc1CNc1cnc2ccccc2c1	?	i	15%	-13%	-14%	?
Cc1cccc(CCNC(=O)CCc2c(C)nc3c(c(C)nn3-c3ccccc3)c2C)c1	23µM*	i	-3%	-18%	1%	5%
CC(Nc1oc(-c2ccc(COc3ccccc3)o2)nc1C#N)c1ccccc1 (centres undefined)	-25%	?	?	-10%	11µM*	?
COCCOC(=O)c1[nH]c2c(c1C)C(=O)CC(c1ccco1)C2 (centres undefined)	12%	?	10%	-9%	-15%	?
Cc1cccc(NC(=O)Cn2c(=O)n(CC3CCC(C(=O)NCCc4ccccc4)CC3)c(=O)c3ccccc32)c1 (centres undefined)	?	i	10%	-13%	0%	-17%
CCCCn1nc(C(=O)N(C)CC(=O)Nc2ccc(F)c(F)c2F)ccc1=O	-12%	i	-1%	-13%	-10%	-6%
Fc1ccc(Cn2cccc2C2=NC(c3ccccc3)CO2)cc1 (centres undefined)	1%	i	6%	-2%	-18%	-8%
COC(=O)c1ccccc1NC(=O)Cn1c(=O)cc(C)c2c(C)nn(C)c21	9%	i	-14%	-1%	-12%	?
CN(CC(=O)Nc1ccc(F)c(F)c1F)C(=O)c1ccc2c(c1)NC(=O)CS2	?	i	-8%	-6%	20%	6%
CC(C)=CCc1c(O)cc2oc3c(CC=C(C)C)c(O)c(O)c(CC=C(C)C)c3c(=O)c2c1O	?	?	?	-17%	8.9µM*	6.3µM*
CC(=O)Nc1cccc(C(=O)N2CCN(S(=O)(=O)c3ccc(C4CCCCC4)cc3)CC2)c1	?	i	nt	-9%	-17%	?
COc1ccc(NC(=O)N(C)[C@H]2C[C@H]3c4[nH]c5ccc(-c6ccc7c(c6)OCO7)cc5c4CCN3C[C@H]2[C@H](C)O)cc1	nt	20µM*	16µM*	nt	-83%	?
COc1ccc(Nc2c3c(nc4ccc(NC(=O)/C=C/c5cccc(OC)c5OC)cc24)CCCC3)cc1OC	-4%[9.27 µM]	nt	nt	?	-93%	3.5µM*
SMILES	Nrf2 inh	ATXN viability	ATXN2 expr inh	A549 viability	HepG2 viability	TGFb SMAD3 inh
CC1(C(=O)NS(=O)(=O)c2ccc(C#N)cc2)CCN1C(=O)Cc1ccccc1Cl (centres undefined)	nt	i	10%	nt	2%	-4%
COc1ccc2c(c1)c1nc3n(c(=O)c1n2CC(=O)Nc1ccccc1)CCCS3	0%	i	nt	2%	14%	-1%
CCCCCC(C)NC(=S)NC(=O)c1cc(S(=O)(=O)N2CCOCC2)ccc1C (centres undefined)	?	i	-5%	0%	16%	11µM*
COC(=O)Cc1c(C)c2ccc3c(c2oc1=O)CN(Cc1ccccc1OC)CO3	33%	nt	-11%	?	0%	3%
CSc1ncccc1C(=O)OCC(=O)Nc1ccc(C)c(S(=O)(=O)N2CCOCC2)c1	0%	i	-11%	-9%	-18%	11%
O=C(CCCl)Nc1cccc2cccnc12	1%	nt	nt	-12%	-90%	7.1µM*
Nc1[nH]c(C(=O)c2ccccc2)c(-c2ccc(Br)cc2)c1C(=O)NCCc1c[nH]c2ccccc12	nt	22µM*	?	nt	nt	nt
Cc1cccc(Nc2nc(-c3cccs3)cs2)n1	?	i	108%	0%	-19%	13µM*
O=C(Nc1cccc2c1CCCC2)c1ccc(Cl)c([N+](=O)[O-])c1	2%	i	-8%	-4%	-9%	0%
O=C(Nc1ccc2c3c(cccc13)CC2)c1ccccc1	nt	i	nt	nt	-25%	-8%
CCC(C)Nc1ccc(NC(C)CC)cc1 (centres undefined)	0.073µM*	nt	?	0.15µM*	13µM*!	11µM*!
CC(=O)Oc1ccc(-c2ccc(C(=O)NCCc3ccc(S(N)(=O)=O)cc3)cc2)cc1	3%	i	?	6%	-10%	-8%
CN[C@H]1C[C@H]2c3[nH]c4ccc(-c5ccc(OC)cc5)cc4c3CCN2C(=O)[C@H]1[C@H](C)O	nt	?	18µM*	nt	14µM*	16µM*
COc1cccc(-n2c(=O)c3sc4ccccc4c3n(CC(=O)Nc3cccc(Cl)c3)c2=O)c1	-14%	?	3%	-15%	-5%	7.9µM*
CCOc1ccc(-c2nonc2NC(=O)c2oc3cc(Br)ccc3c2C)cc1	7%	?	-15%	-1%	-30%	7.1µM*
CCOc1ccc(N(CC(=O)Nc2ccc(C)c(C)c2)S(=O)(=O)c2c(C)noc2C)cc1	13µM*	i	-24%	-12%	-20%	?
